# This is a sample that favours compounds with a hit; in the whole collection about 3.4% have one here.
# PAFAH1B3 inh = PAFAH1B3 (human) inhibition; recombinant PAFAH1B3, FP-rhodamine probe, fluorescence polarization; inhibition, % at 3.39 µM; actives 0.28% (n = 340,000);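 active means inhibition above the screen-wide average of all tested compounds plus 3 SD, cut at about 25% in these data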;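 further: 0% = enzyme with DMSO only and 100% = wells lacking PAFAH1B3 protein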
# PAFAH1B2 FP inh = PAFAH1B2 (human) inhibition; inhibition, % at 3.39 µM; recombinant PAFAH1B2, FP-rhodamine activity probe, fluorescence polarization; actives 1.2% (n = 340,000);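 active means inhibition above the mean of all tested compounds plus 3 SD, cut at about 24% in these data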;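 further: 0% = enzyme with DMSO and 100% = wells lacking PAFAH1B2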
# PP1 inh = counter-screen for PP5 inhibitors: inhibitors of human PP1-alpha | P62136 | inhibition, % at 6.7 µM | actives 0.9% (n = 320,000) | purified PP1alpha, OMFP fluorescence;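 active means inhibition above the mean inhibition of all tested compounds plus 3 SD, computed separately for each screening campaign, cut at about 15% in these data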
# pPAFAH inh = pPAFAH (human) enzyme inhibition; Q13093; recombinant pPAFAH, FP-rhodamine probe fluorescence polarization; inhibition, % at 3.39 µM; actives 1.5% (n = 330,000); AID 463082;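 active means inhibition above the mean inhibition across the screen plus 3 SD, cut at about 25% in these data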;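 further: inhibitors block binding of the rhodamine activity-based probe so polarization drops; 0% = enzyme with DMSO and 100% = wells lacking pPAFAH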
# PP5 primary = PP5 (human) phosphatase inhibition | inhibition, % at 6.7 µM | actives 0.18% (n = 320,000) | purified PP5c, OMFP substrate fluorescence | AID 1987 | P53041;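 active means inhibition above the campaign's mean inhibition across all tested compounds plus 3 SD, cut at about 9.5% in these data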;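 further: 0% = DMSO only and 100% = 100 µM cantharidin control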
# Target sequence (P53041 whole entry, looked up): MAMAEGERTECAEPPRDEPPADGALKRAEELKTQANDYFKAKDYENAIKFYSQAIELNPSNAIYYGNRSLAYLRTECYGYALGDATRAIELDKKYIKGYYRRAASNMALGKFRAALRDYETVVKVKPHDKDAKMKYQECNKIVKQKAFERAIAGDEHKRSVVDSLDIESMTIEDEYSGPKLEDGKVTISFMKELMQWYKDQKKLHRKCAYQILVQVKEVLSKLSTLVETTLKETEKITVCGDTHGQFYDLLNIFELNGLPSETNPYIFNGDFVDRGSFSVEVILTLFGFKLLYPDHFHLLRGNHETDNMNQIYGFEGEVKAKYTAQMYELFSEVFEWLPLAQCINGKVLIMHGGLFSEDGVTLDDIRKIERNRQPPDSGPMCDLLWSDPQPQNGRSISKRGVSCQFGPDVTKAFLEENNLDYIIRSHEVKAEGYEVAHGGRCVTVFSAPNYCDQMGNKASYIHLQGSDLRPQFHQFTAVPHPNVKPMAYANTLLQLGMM
# PAFAH2 inh = PAFAH2 (human) inhibition; recombinant PAFAH2, FP-rhodamine activity probe, fluorescence polarization; inhibition, % at 3.39 µM; actives 0.99% (n = 340,000); AID 492956;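 active means inhibition above the mean over all tested compounds plus 3 SD, cut at about 30% in these data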;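 further: inhibitors block probe labeling of enzyme so polarization drops; 0% = enzyme with DMSO and 100% = wells lacking PAFAH2 protein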
# * = called active by the depositor; . = no result shown.
SMILES,PAFAH1B3 inh,PAFAH1B2 FP inh,PP1 inh,pPAFAH inh,PP5 primary,PAFAH2 inh
Cc1cc(C(=O)OCC(=O)N2CCC(c3ccccc3)=N2)ccc1[N+](=O)[O-],2,-1,2,1,-1,-5
Cc1nn(C(C)(C)C)c(NC(=O)c2ccccc2)c1C#N,7,8,0,6,2,-2
NC1=NC(=O)/C(=C/c2ccc(Br)cc2)S1,2,2,-3,6,0,2
O=C(N/N=C/c1ccncc1)c1sc2ccccc2c1Cl,-2,4,1,1,-2,2
O=C(Cc1ccc(Cl)cc1)NNC(=O)C(=O)NC1CCCCC1,2,27*,.,5,.,7
O=C(O)c1cccnc1SC1CC(=O)N(c2cccc(C(F)(F)F)c2)C1=O (configuration not stated),0,7,-4,1,-2,5
C[C@H](CO)N1C[C@H](C)[C@@H](CN(C)S(=O)(=O)c2ccc(F)cc2)Oc2c(NC(=O)Nc3ccc(C(F)(F)F)cc3)cccc2C1=O,-24,24*,.,7,.,-30
CC(=O)c1ccc(S(=O)(=O)N2CCN(C(=O)c3ccc(COc4ccccc4)o3)CC2)cc1,-1,-1,.,.,.,6
CC(=O)c1ccc(Nc2nc3ccccc3nc2NS(=O)(=O)c2cccs2)cc1,5,1,-1,27*,2,18
CCOc1cc(/C=C2\C(=O)ON=C2c2ccccc2)cc(Br)c1O,4,7,1,-1,1,27
O=C(COC(=O)c1cncc(Br)c1)NC1CCCC1,0,0,-2,-4,2,5
CCCCCCC[C@@H](C/C=C/CCC(=O)O)OC,8,10,.,11,.,0
Cc1ccc(C)n1NC(=O)c1ccccc1O,2,-1,4,32*,3,9
Oc1ccc(-c2n[nH]c(=S)n2Cc2ccccc2)cc1,5,25*,-4,-3,2,8
O=C(NCCC1=CCCCC1)C1CCCN(S(=O)(=O)c2ccccc2)C1 (configuration not stated),4,27*,-4,9,-1,4
O=C(CCc1ccccc1)c1c(O)cc(O)cc1O,1,42*,-1,10,7,4
CSc1nc(S(C)(=O)=O)nc2[nH]c(=O)[nH]c12,10,3,.,.,.,4
N#Cc1c(Nc2ccccc2)sc(C(=O)C2CC2)c1N,6,28*,4,8,3,1
O=C1C=CC2=C3c4cc(O)c(O)cc4CC3(O)COC2=C1O (configuration not stated),36*,19,.,.,.,85*
CC(Oc1ccc(Br)cc1)C(=O)Nc1nnc(C2CC2)s1 (configuration not stated),3,26*,-1,3,0,2
O=C(Cc1ccc(F)cc1)N[C@@H]1c2ccccc2CC[C@H]1OCc1ccccc1,-1,8,.,-6,.,-5
O=C(CN1CCN(c2ccc(O)cc2)CC1)Nc1ccc(SC(F)F)cc1,7,-1,-1,33*,-1,-5
COc1ccc(CCNC(=O)COC(=O)c2cccs2)cc1OC,-3,6,3,-3,2,-1
CCc1ccc(N2CC(C(=O)OCC(=O)Nc3ccc([N+](=O)[O-])cc3)CC2=O)cc1 (configuration not stated),14,8,-3,6,4,4
CC(C)c1cc(C(C)C)c(S(=O)(=O)N2c3ccccc3[C@@]3(Br)C[C@H]4C(=O)N[C@@H](Cc5ccccc5)C(=O)N4[C@@H]23)c(C(C)C)c1,.,.,16*,6,4,.
SMILES,PAFAH1B3 inh,PAFAH1B2 FP inh,PP1 inh,pPAFAH inh,PP5 primary,PAFAH2 inh
O=C(CCCCC(=O)NN=Cc1ccc(Cl)cc1)NN=Cc1ccc(Cl)cc1,-3,6,.,.,.,-3
CN(Cc1ccc(F)cc1)C(=O)c1cccc(NS(=O)(=O)c2ccccc2)c1,-2,13,1,25*,2,4
C=CC[C@@H](CC(=O)N(CCO)Cc1ccccc1)C(=O)N[C@H](C)COC(=O)[C@@H](CC=C)Cc1ccc(F)cc1,7,11,.,3,.,13
Cc1ccc2c(c1)c1c3n2CCCNC3CCC1 (configuration not stated),10,-1,-8,0,7,-5
CN(C)S(=O)(=O)c1cc(NC(=O)COC(=O)C2COc3ccccc3O2)ccc1Cl (configuration not stated),7,8,-1,5,2,-2
O=C(/C=C/c1ccc(OCCCF)cc1)Nc1ccnc(-c2ccncc2)n1,-5,-2,16*,3,3,-2
CN(C)C(CNC(=O)c1ccccc1OCc1ccc(Cl)cc1)c1ccco1 (configuration not stated),5,1,3,-1,3,2
CC(=O)C(C(c1ccccc1)N1CCCc2ccccc21)N1CCOCC1 (configuration not stated),13,2,.,.,.,2
O=C1CCN(CCc2ccccc2)CCN1CCSc1ccccc1,7,4,2,31*,4,16
CC(Oc1cccnc1[N+](=O)[O-])C(=O)Nc1cccc(Cl)c1 (configuration not stated),0,-3,-2,1,-1,-9
CC(C)CNC(=O)COC(=O)c1ccc([N+](=O)[O-])cc1Cl,4,3,-3,29*,1,15
Cc1ccc(CS(=O)(=O)CCC(=O)NCCc2ccccc2)cc1,1,7,-1,25*,2,3
O=C1C(C2=C(O)c3ccccc3C2=O)=Nc2ccccc21,55*,20,-1,26*,3,53*
CC(=O)N1CCN(c2ccc(NCc3ccccc3)cc2)CC1,0,6,0,32*,0,-4
Cc1cc(-c2nc3cccnc3s2)ccc1NS(=O)(=O)c1cccs1,2,8,-4,33*,1,5
O=C(CCNC(=O)c1ccccc1Cl)Nc1ccc(S(=O)(=O)Nc2ncccn2)cc1,-2,0,-3,-3,0,4
Cc1ccc(C)c(OCc2cc(C(=O)N3CCN(c4ccccc4C)CC3C)no2)c1 (configuration not stated),-4,-3,1,2,-1,-3
CCOc1ccc(N2C(=O)C(c3ccccc3)=C(c3nc4ccccc4s3)C2NC(C)=O)cc1 (configuration not stated),4,-1,0,26*,-1,-6
O=C(NCCC1=CCCCC1)C1CCCN(S(=O)(=O)c2cnc[nH]2)C1 (configuration not stated),0,26*,1,6,3,1
CC(C)(C)N(Cc1ccccc1)C(=O)COC(=O)CSc1ccc([N+](=O)[O-])cc1,3,21,-1,9,1,1

# High-throughput results (PubChem BioAssay)
